IL1B secr inh: inhibitors of inflammasome signaling (IL-1 beta secretion). 360,000 tested, 4.7% active. activity change, % at 57.5 µM. THP-1 LPS/ATP IL-1B secretion, AlphaLISA, 16 h; hits give low values. AID 743279; in the data active means activity change below about -50%; inconclusive means mostly about -30% to -49%
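Secreted IL-1B measured by AlphaLISA bead assay after 16 h compound exposure of THP-1 cells; compounds (final up to 57.5 uM) added 1 h before LPS (250 ng/mL) and ATP (1.25 mM) stimulation; lower signal means less secretion.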
HT1080 IDH1KD tx: toxicity to HT-1080 IDH1 knockdown cells (counter line); 360,000 tested, 2% active; Potency, µM (doses to about 46.1 µM), for inactives: at the highest dose activity, negative = toxicity, usual class: cytotoxic; HT-1080 IDH1 knockdown viability, ATP luminescence, 48 h; AID 686971;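 further: potency means the concentration at half of the fitted maximal effect; 0% = DMSO wells and -100% = cell-free medium wells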
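CellTiter-Glo luminescence after 48 h compound exposure at 37 degrees C of IDH1-knockdown HT-1080 cells in 5% FBS RPMI. %Activity scaled between DMSO wells and cell-free media wells, with curves fitted and assigned curve classes.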
DT40 TDP1 no CPT: qHTS for Inhibitors of human tyrosyl-DNA phosphodiesterase 1 (TDP1): qHTS in cells in absence of CPT; Potency, µM (doses to about 46.2 µM), inactives show at the highest dose activity change, negative = growth inhibition, actives largely listed as inhibitors; DT40 Tdp1-/- hTDP1 cells, no CPT, ATP luminescence, 48 h; 420,000 tested, 15% active; further: potency means the concentration at half of the fitted maximal effect; nearly all actives have a fitted effect of over 55% in size
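Cells were dispensed at 400 per well, compounds added by pin tool, plates incubated ≥48 hr at 37 °C, then CellTiter-Glo added for 30 min at room temperature before luminescence reading. Line: DT40 Tdp1-/- complemented with hTDP1; camptothecin omitted.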
HT1080NT lethal: kills 2HG-producing HT-1080-NT fibrosarcoma cells | HT-1080-NT fibrosarcoma viability, CellTiter-Glo ATP luminescence, 48 h | Potency, µM (top dose mostly 46.1 µM), for the others: top-dose activity, negative = less viability, usual class: cytotoxic | 360,000 tested, 1.6% active | AID 686970;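 further: NT is the 2HG producing partner of a matched IDH1 knockdown line; potency means the concentration at half of the fitted maximal effect; 0% = DMSO-treated cells and -100% = media-only wells without cells; nearly all actives have a fitted effect of over 55% in size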
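Fibrosarcoma NT cells, 750 per well in 5% FBS RPMI, were exposed to compound for 48 hours. Viability: CellTiter-Glo luminescence.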
DT40 TDP1 CPT: DT40-hTDP1 cell growth loss with CPT; chicken DT40 Tdp1-/-;hTDP1 cells + 20 nM CPT, ATP luminescence, 48 h; Potency, µM (doses to about 46.2 µM), without a hit: at the highest dose activity change, negative = growth inhibition, most hits filed as inhibitors; 420,000 tested, 12% active; AID 686979; further: potency means the concentration at half of the fitted maximal effect; nearly all actives have a fitted effect of over 55% in size
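Cell growth measured by CellTiter-Glo luminescence after a minimum 48 h, 37 C compound exposure with 20 nM CPT in Tdp1-knockout DT40 cells stably expressing hTDP1, seeded 400/well; qHTS titration format.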
* hit, by the source's call; ? = inconclusive; nt = no result given; [ ] = dose if it differs, or a comment. Only some compounds are listed: those with a hit (about 19% of all), similar ones and a draw of the others. Unless noted, the call rests on the fitted dose curve; in most records, active means well fitted curve in the direction sought with a large enough effect; inconclusive means small, poorly fitted or top-dose-only effect, or another doubt; inactive means no such curve, though single readings can be large; an effect the other way counts as inactive or inconclusive. Unless noted, on the % scale 0 is the no-effect control and ±100 the full control effect.

SMILES | IL1B secr inh | HT1080 IDH1KD tx | DT40 TDP1 no CPT | HT1080NT lethal | DT40 TDP1 CPT
O=C(CN1CCN(S(=O)(=O)c2ccc(F)c(Cl)c2)CC1)N1CCOCC1 | 11 | 0% | 4% | -1% | -17%
N#C/C(=N/Nc1ccc([N+](=O)[O-])cc1)C(=N)N1CCCCC1 | -20 | -13% | -1% | -3% | -18%
Cc1c(C#N)c2ccccc2n1CC(=O)N1CCCC1 | -11 | -4% | -20% | -4% | ?
CC(=O)c1cccc(-c2ccnc3c2CC(C(=O)NCc2cccs2)O3)c1 (stereo unspecified) | 90 | ? | 0.73µM* | ? | 0.73µM*
COc1ccc(C2/C=C\CN(Cc3ccco3)CC(=O)N2Cc2ccc(F)cc2)cc1 (stereo unspecified) | -1 | -3% | ? | 0% | ?
COc1cccc(OC)c1OCCCCCc1c(C)n[nH]c1C | -4 | -9% | ? | -6% | ?
CC(Oc1ccc(Cl)cc1Cl)C(=O)Nc1cccc(O)c1 (stereo unspecified) | -11 | 19% | 0% | 24% | -16%
Cc1cc(NS(=O)(=O)c2ccc(NC(=O)COc3ccccc3Br)cc2)no1 | nt | nt | -11% | nt | -1%
CC(C)(C)c1ccc(OCCC(=O)NCCc2ccc(S(N)(=O)=O)cc2)cc1 | 10 | -4% | ? | -2% | ?
CCCCN(C)CCNC(=O)Cn1ncc2c3ccccc3n(CCC)c2c1=O | nt | nt | ? | nt | 23µM*
O=C(NCCN1CCOCC1)c1cc(-c2ccc(Cl)s2)nc2ccccc12 | -17 | -3% | -29% | ? | -10%
C=CCC[C@H](Cc1ccc(F)cc1)C(=O)OC[C@@H](Cc1c[nH]c2ccccc12)NC(=O)[C@@H](CC=C)CC(=O)N[C@@H](CO)Cc1ccccc1 | -30 | ? | 23µM* | ? | ?
O=Cc1ccc(-c2ccc(Cl)cc2Cl)[nH]1 | -6 | -2% | 1% | -4% | 4%
Cc1ccc(NC(=O)CSc2nnc3ccccn23)cc1 | -2 | 0% | 6% | 8% | -11%
CCn1c(=O)n(CC)c2cc([N+](=O)[O-])ccc21 | 11 | -20% | 2% | -5% | 2%
O=C(c1ccco1)N1CCN(C(=O)C2CCCc3c2[nH]c2ccc(Cl)cc32)CC1 (stereo unspecified) | -7 | ? | -23% | ? | -24%
CC(=O)N1c2ccc(S(=O)(=O)N3CCC(C(=O)Nc4cccc(F)c4)CC3)cc2CC1C (stereo unspecified) | -1 | -13% | ? | -27% | 16µM*
CCOC(=O)c1nc(Nc2ccccc2)c2ccccc2n1 | -21 | 11% | ? | -3% | ?
O=C1CC(c2ccco2)Cc2nc(N3CCc4ccccc4C3)ncc21 (stereo unspecified) | -8 | -16% | ? | 0% | ?
C=C[C@@H]1c2cccc(C)c2N(S(=O)(=O)c2ccc(C)cc2)[C@H](c2ccccc2)C1(C#N)S(=O)(=O)c1ccccc1 (stereo partly specified) | 35 | -7% | 21µM* | -10% | ?
COc1ccc(-c2ccc(NS(=O)(=O)c3ccc(C(C)=O)cc3)cc2)nn1 | nt | nt | -22% | nt | -28%
Cc1ccc(-n2ncc(C(=O)NCc3ccccn3)c2C2CCN(C(=O)OC(C)(C)C)CC2)c(C)c1 | nt | nt | 21µM* | nt | ?
COc1cccc(CNC(=O)c2ccc3nc(-c4ccccc4)c(-c4ccccc4)nc3c2)c1OC | nt | nt | ? | nt | 23µM*
Cc1ccc(C)c(Nc2nn3c(=O)c4ccc(C(=O)NCc5ccccc5)cc4nc3s2)c1 | nt | nt | 7.3µM* | nt | 5.2µM*
COc1ccc(-n2nc3c(N4CCCC(C(=O)NCc5cccc(F)c5)C4)nnc(C)c3c2C)cc1 (stereo unspecified) | nt | nt | 13µM* | nt | 8.2µM*
SMILES | IL1B secr inh | HT1080 IDH1KD tx | DT40 TDP1 no CPT | HT1080NT lethal | DT40 TDP1 CPT
CCOC(=O)c1ccccc1NC(=O)CN(c1ccccc1)S(=O)(=O)c1ccc(OCC)cc1 | nt | nt | 15µM* | nt | 23µM*
O=C(CNC(=O)c1ccc(Cl)c([N+](=O)[O-])c1)OC1CCCCC1=O (stereo unspecified) | -12 | 3% | 5% | 5% | 5%
Cc1ccc(Sc2ccc(/C=C3/C(=O)NN(c4ccccc4)C3=O)o2)cc1 | -24 | 1% | 16µM* | 0% | ?
C=CCC[C@@H](Cc1ccc(F)cc1)C(=O)OC[C@@H](Cc1c[nH]c2ccccc12)NC(=O)[C@@H](CC=C)CC(=O)N[C@@H](CO)Cc1ccccc1 | -19 | -3% | ? | -1% | 23µM*
COc1cccc2cc(C(=O)Nc3ccc(C)cc3)c(=O)oc12 | nt | nt | -1% | nt | -6%
COC(=O)c1ccc(C(=O)OC)c(NC(=O)COC(=O)CC2CC3CCC2C3)c1 (stereo unspecified) | 8 | 2% | 23µM* | 5% | ?
CCc1ccc(/C=C2/C(=O)N(C)C(=S)N2CC(=O)OC)s1 | 13 | 5% | -21% | -1% | -25%
CC(NC(=O)c1ccc([N+](=O)[O-])cc1Cl)C1CC2CCC1C2 (stereo unspecified) | -23 | -10% | ? | -6% | ?
CC(Oc1ccc(Br)cc1Cl)C(=O)Nc1ccncc1 (stereo unspecified) | ? | 16µM* | 5.2µM* | ? | 8.2µM*
Cc1cc(F)ccc1S(=O)(=O)Nc1ccccc1C(=O)Nc1ncn[nH]1 | 15 | -4% | -26% | -1% | -16%
Cc1nc(SCC(=O)Nc2ccc(Cl)cc2[N+](=O)[O-])nc(C)c1C | 0 | 0% | ? | 0% | -9%
O=C1c2c(-c3ccc(Br)cc3)noc2CCN1Cc1cn(-c2ccccc2)nn1 | 0 | -25% | ? | ? | 21µM*
CCOC(=O)C1CCCN(C(=S)Nc2ccc(S(=O)(=O)N3CCOCC3)cc2)C1 (stereo unspecified) | -7 | -10% | 16µM* | 0% | ?
CN(C)c1nnnn1Cc1ccc(Cl)cc1Cl | -13 | 16% | -28% | 3% | ?
CCC(C)Sc1ccc([C@H]2N[C@@](Cc3ccccc3)(C(=O)OC)[C@H]3C(=O)N(CC)C(=O)[C@@H]23)cc1OC (stereo partly specified) | -18 | -3% | 21µM* | 12% | ?
Cc1ccccc1S(=O)(=O)NCC1CCCO1 (stereo unspecified) | 1 | 12% | -5% | 4% | 11%
Cc1cccc(N2CCN(C(=O)CSc3nnnn3C3CC3)CC2)c1C | 0 | -2% | ? | -1% | ?
Cc1ccc(S(=O)(=O)N(C)c2ccc(OCC(=O)N3CCCCC3)cc2)cc1 | 10 | 6% | ? | 6% | ?
COc1ccncc1-c1ccc(C2=CC(=O)CC(C)(C)C2=O)cc1 | 13 | -7% | ? | 0% | ?
Cc1[nH]n2c(=O)cc(-c3ccc([N+](=O)[O-])cc3)nc2c1-c1ccccc1 | 37 | 16µM* | 7.3µM* | 16µM* | 12µM*
COc1ccc(COc2ncnc3ccc(Br)cc23)cc1F | -65* | -24% | -29% | -18% | -5%
COc1cc(C(=O)NCc2cccnc2)ccc1OCC(=O)Nc1cccc(C(F)(F)F)c1 | -7 | -26% | 3.7µM* | ? | 5.2µM*
CCN(Cc1ccccc1)S(=O)(=O)c1ccc(F)c(C(=O)Nc2cc(C)ccc2OC)c1 | nt | nt | ? | nt | 26µM*
